Shown are actives, neighbours in structure and some others; about 12% of the full set was active somewhere.
G9a inh – blocks human histone lysine methyltransferase G9a | Q96KQ7 | G9a H3K9 monomethylation, AlphaScreen, 2 h | Potency, µM (highest dose often 102 µM), for the others: at the highest dose activity, negative = inhibition, hits mostly inhibitors | 350,000 tested, 8.8% active | AID 504332; further: on the % scale 0 is the no-effect control and ±100 the full control effect; nearly all actives have a fitted effect of over 75% in size
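Readings reflect AlphaScreen signal from monomethyl-H3K9 antibody detection. HMT at 20 nM; substrate b-H3K9 500 nM; cofactor SAM 20 uM; 2 h RT reaction; compounds tested as titrations in qHTS with 15 min preincubation.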
Sfp inh – inhibitors of Bacillus subtilis Sfp phosphopantetheinyl transferase; Potency, µM, without a hit: largest response in the series, negative = inhibition, hits mostly inhibitors; Q9F4F7; 310,000 tested, 3.5% active; Biochemical Sfp PPTase activity, qHTS;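 further: the enzyme is Sfp with the accession as filed and its product quenches rhodamine fluorescence; 0% = enzyme reaction without inhibitor and -100% = no enzyme wells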
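Sfp 15 nM + cpd, 15 min RT; start w/ rhodamine-CoA 5 uM, BHQ-2-YbbR 12.5 uM (final); 50 mM Hepes pH 7.6, 10 mM MgCl2, 0.01% NP-40, 0.01% BSA; read 525/598 nm at 0 and 30 min.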
JMJD2A Tudor inh – inhibitors of human JMJD2A Tudor domain. AlphaScreen JMJD2A-Tudor / H3K4me3 peptide binding. Potency, µM (series often up to 114 µM), for inactives: at the highest dose activity change, negative = inhibition, actives largely listed as inhibitors. 390,000 tested, 4.4% active; further: on the % scale 0 is the no-effect control and ±100 the full control effect; nearly all actives have a fitted effect of over 50% in size
PLK1 PBD block – blocks phosphopeptide binding to human PLK1 polo-box domain | Plk1 PBD binding of FITC phosphopeptide, fluorescence polarization | 360,000 tested, 2.8% active | Potency, µM, for the others: max response, negative = inhibition, most hits filed as inhibitors; further: series mostly up to about 57 µM; on the % scale 0 is the no-effect control and ±100 the full control effect; nearly all actives have a fitted effect of over 65% in size
HP1b binding inh – HP1-beta chromodomain-methylated histone interaction inhibition; P83916; AlphaScreen HP1-beta / biotin-H3K9me3 peptide binding; Potency, µM (doses to about 114 µM), for inactives: at the top dose activity change, negative = inhibition, hits mostly inhibitors; 390,000 tested, 0.56% active; further: nearly all actives have a fitted effect of over 70% in size
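Compound inhibition of the preformed complex between 50 nM HP1-beta and 50 nM biotinylated H3K9me3 peptide was read by AlphaScreen. Buffer was PBS pH 7.4 with 0.01% Tween-20. Incubations ran 30 min at room temperature, with 10 ug/mL donor/acceptor beads.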
BAZ2B block – inhibitors of human BAZ2B bromodomain. 360,000 tested, 4.4% active. AlphaScreen BAZ2B-H3K14Ac peptide displacement. Potency, µM (titrated, usually from 114 µM), for inactives: at the highest dose activity change, negative = inhibition, hits mostly inhibitors. AID 504333; further: on the % scale 0 is the no-effect control and ±100 the full control effect; nearly all actives have a fitted effect of over 60% in size
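Compounds, titrated to a top concentration of 110 uM, were incubated 30 min at room temperature with preformed BAZ2B/acetyl-K14 H3 peptide complex (50 nM each). Proximity signal was measured by AlphaScreen after 20 min with beads.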
Active calls of the source: *; ? = inconclusive; nt = no result shown; ! = repeats disagree; [ ] = remark or other dose. The call rests on the fitted dose curve; in most records, active means well fitted curve in the direction sought with a large enough effect; inconclusive means small, poorly fitted or top-dose-only effect, or another doubt; inactive means no such curve, though single readings can be large; an effect the other way counts as inactive or inconclusive. Potency means the concentration at half of the fitted maximal effect.

SMILES	G9a inh	Sfp inh	JMJD2A Tudor inh	PLK1 PBD block	HP1b binding inh	BAZ2B block
Cc1nc(COc2ccc(C(=O)NCc3ccccc3CN3CCCCC3)cc2)cs1	-8.0%[12.7 µM]	nt	-17.8%	-0.6%	16.1%	4.2%
COc1ccc(OC)c(-n2nnnc2SCC(=O)N2CCN(C(=O)c3ccco3)CC2)c1	?	13.6%	20µM*	16.8µM*	-21.9%	-19.1%
O=c1oc2cc(Cl)ccc2n1CSc1nc2ccccc2s1	83.7%	-3.6%	43.6%	-6.5%	97.3%	24.9%
CCn1c(/C=C/Nc2ccccc2)[n+](CC)c2ccc(Cl)cc21	44.7µM*	3.8%	-23.0%	-6.9%	6.6%	2.7%
CCOC(=O)c1ccccc1NC(=O)NC(C)c1c(-n2cccc2)sc(C)c1C (stereo unspecified)	-32.9%[59 µM]	nt	-8.4%	nt	21.4%	-2.1%
CCn1c(N)c(C(=O)NCC2CCCO2)sc1=S (stereo unspecified)	-118.9%[12.7 µM]	17.8µM*	?	4.74µM*	11.2µM*	79.4µM*
COc1cccc(CC(=O)N2CCc3nc(-c4ccc(OC)cc4C)c4c(c3C2)CO[C@@H](c2ccccc2)C4)c1	nt	-11.5%	nt	nt	nt	nt
O=C(CSc1nnc(Nc2ccccc2F)s1)c1cc2ccccc2o1	7.94µM*	-16.9%	-31.7%	-14.2%	?	-11.4%
O=C1NC(=O)/C(=C\c2ccc(Cl)nc2)S1	-30.8%	-6.9%	?	26.7µM*	22.2%	?
CCCCN(C)CCNC(=O)c1cc2c(=O)n(C)c3ccccc3c2n1C	-8.6%[59 µM]	nt	-31.0%	nt	29.4%	-17.8%
Cn1cccc1/C=C(/C#N)C(N)=S	?	-2.1%	-24.5%	-4.6%	-6.4%	?
S=C(NCC1CCCO1)N1CCN(Cc2ccccc2)CC1 (stereo unspecified)	15.8µM*	?	0.891µM*	-9.3%	20µM*	20µM*
Cc1c(C(=O)N(C)Cc2ccc(F)cc2)sc(=O)n1Cc1ccccc1C#N	nt	nt	nt	-2.7%	nt	nt
Cc1c(Cc2ccccc2)sc(N)c1C(N)=O	2µM*	39.8µM*	nt	nt	nt	-29.3%
CSc1nc(N)c(C(=O)Nc2ccc([N+](=O)[O-])cc2)s1	-33.2%	-1.3%	-5.8%	-11.6%	20.8%	-38.5%
CCCCN1CN(S(=O)(=O)c2cccs2)c2nc3ccccc3nc21	?	?	nt	nt	nt	8.7%
C/C(=N\Nc1ccc([N+](=O)[O-])cc1[N+](=O)[O-])c1ccc(-n2nncc2C(C)(C)C)cc1	7.08µM*	-10.0%	?	-0.8%	?	?
OC(c1ccccc1)(c1ccccc1)C1CCN(C(=S)NC2CCCC2)CC1	39.8µM*	16.3%	-22.1%	-14.5%	-6.4%[57 µM]	-31.7%
CCOc1ccc(N=C2NC(=O)/C(=C/C(=O)OC)S2)cc1	12.1%[59 µM]	2.5%	-19.9%[57.1 µM]	-7.4%	32.1%	-4.6%
COc1cccc(C(=O)NC(=S)Nc2ccc(Cl)c(C(=O)O)c2)c1	?	?	-19.7%	-26.8%	-14.2%	?
COc1ccc(-c2[nH]c(-c3ccc(O)cc3)nc2-c2ccccc2)cc1	?	nt	63.1µM*	nt	-22.0%	10µM*
COc1cccc2c1CCC1=CC(=O)CC[C@@]12C	-2.2%[2.33 µM]	24.0%	nt	nt	nt	nt
CC(C)(C)c1ccc(C(=O)NCCCNC(=O)c2ccccn2)cc1	-3.8%	5.0%	0.0%	-19.7%	23.5%	-0.5%
CCC(C)C(NC(=O)OC(C)(C)C)C(=O)NC1COC2CC(n3cc(F)c(=O)[nH]c3=O)OC12 (stereo unspecified)	nt	-2.8%	-13.8%	nt	19.0%	nt
CCc1nc(NC(=O)Cc2csc(C)n2)sc1C(=O)OC	0.1%	9.2%	2.2%	-5.3%	32.4%	-3.2%
CCc1ccc(-n2c(=O)c3c(C)c(C)sc3n(CC(=O)NCc3ccc(C)cc3)c2=O)cc1	35.5%[59 µM]	nt	-3.1%	nt	65.4%	33.4%
CSc1cccc(CNC(=O)CC2C(=O)NCCN2CC(C)(C)C)c1 (stereo unspecified)	39.8µM*	-4.3%	-15.3%	-26.9%	29.4%	-18.3%
FC(F)(F)c1cnc(-c2cnc(-c3ccccn3)nc2)c(Cl)c1	50.1µM*	6.6%	-12.0%[11.4 µM]	-9.7%	34.9%	?
O=S(=O)(c1ccccc1F)N(Cc1ccco1)Cc1nnc(-c2ccccc2Br)o1	79.4µM*	-5.8%	-15.9%	-1.4%	19.6%	6.9%
